Test results from PubChem BioAssay (Tox21).
Inconclusive results are not listed. A call without a number means that no potency is given here. Activity calls are given as the source filed them. Unless noted, the call rests on the fitted dose curve; in most records, active means well fitted curve in the direction sought with a large enough effect in the repeat runs; inconclusive means weak or mixed curves; inactive means no such curve, though single readings can be large; an effect the other way counts as inactive or inconclusive.

Columns and labels:
[1] = qHTS assay to identify small molecule agonists of the progesterone receptor (PR) signaling pathway - cell viability counter screen (AID 1346799; calls by dose curve; further: nearly all actives have a fitted effect of over 45% in size; further: potency means the concentration at half of the fitted maximal effect); conditions: PR-UAS-bla HEK293T viability, CellTiter-Glo luminescence, 16 h; series mostly up to 92.4 µM
How it was run: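 HEK293T PR-UAS-bla, 3,000 cells/well, 2% charcoal-stripped FBS; 6 h settle, compound 16 h at 37C/5% CO2; LiveBLAzer 2 h RT, then CellTiter-Glo 30 min RT, luminescence read.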

[2] = qHTS assay to identify small molecule antagonists of the TGF-beta/Smad signaling pathway - cell viability counter screen (AID 1346824); conditions: SBE-bla HEK293T viability, CellTiter-Glo luminescence; series mostly up to 76.8 µM; further: nearly all actives have a fitted effect of over 50% in size
How it was run: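 SBE-bla HEK 293T cells, incubated overnight, then compound plus 0.25 ng/mL TGF-beta1 (stock added) for 5 hr at 37 C. Viability was read in the same wells by CellTiter-Glo luminescence after 30 min at room temperature.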

[3] = qHTS assay to identify small molecule agonists of the TGF-beta/Smad signaling pathway - cell viability counter screen (AID 1346829); conditions: SBE-bla HEK293T viability, CellTiter-Glo luminescence, 5 h; series mostly up to 76.8 µM; further: top concentration of the series differs between compounds; nearly all actives have a fitted effect of over 45% in size
How it was run: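 After overnight seating at 37 C and 5% CO2, reporter cells got compounds for 5 hr and FRET substrate for 2 hr; cell viability then came from CellTiter-Glo luminescence.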

[4] = qHTS assay to identify small molecule agonists of the TGF-beta/Smad signaling pathway (AID 1346859; active means well fitted activation curve with a large enough effect in the signal ratio in the repeat runs, not every such curve was filed as active; the % refers to the signal ratio); conditions: SBE-bla HEK293T, TGF-beta/Smad beta-lactamase reporter, 5 h; series mostly up to 76.8 µM
How it was run: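 Read-out: fluorescence at 460 and 530 nm (405 nm excitation) after a 2 hr room-temperature incubation with beta-lactamase FRET substrate. SBE-bla HEK 293T cells had been treated with test compounds for 5 hr at 37 C.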

[5] = molecular target: Thyrotropin-releasing hormone receptor (Homo sapiens) (UniProt P34981); assay: qHTS assay to identify small molecule antagonists of the thyrotropin-releasing hormone receptor (TRHR) signaling pathway (AID 1346877; active means well fitted inhibition curve with a large enough effect in the repeat runs, not every such curve was filed as active); conditions: TRHR-HEK293, TRH-induced calcium fluorescence, antagonist mode; series mostly up to 51.3 µM
Thyrotropin-releasing hormone receptor (Homo sapiens), sequence (P34981 whole entry, looked up): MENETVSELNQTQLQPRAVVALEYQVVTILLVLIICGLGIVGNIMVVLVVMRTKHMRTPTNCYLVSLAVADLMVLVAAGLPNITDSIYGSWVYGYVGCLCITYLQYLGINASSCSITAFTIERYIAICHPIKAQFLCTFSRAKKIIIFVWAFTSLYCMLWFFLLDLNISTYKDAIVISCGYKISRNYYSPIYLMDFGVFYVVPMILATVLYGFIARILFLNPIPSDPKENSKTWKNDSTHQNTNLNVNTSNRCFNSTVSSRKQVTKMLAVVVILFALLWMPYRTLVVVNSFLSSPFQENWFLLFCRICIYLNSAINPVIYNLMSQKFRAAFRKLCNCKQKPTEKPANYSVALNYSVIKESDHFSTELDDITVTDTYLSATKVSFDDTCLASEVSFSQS
How it was run: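 TRHR-expressing HEK293 cells were seeded, cultured 18 h at 37 °C, then loaded with calcium dye for 2 h. Compounds were pre-incubated 5 min at room temperature before 1 nM TRH (final) was added, and kinetic fluorescence was recorded for 3 min.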

[6] = molecular target: Thyrotropin-releasing hormone receptor (Homo sapiens) (UniProt P34981); assay: qHTS assay to identify small molecule agonists of the thyrotropin-releasing hormone receptor (TRHR) signaling pathway (AID 1346891; calls by dose curve); conditions: TRHR-HEK293 calcium fluorescence, agonist mode; series mostly up to 57.6 µM
How it was run: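 HEK293/TRHR cells, 1500 per well, 18 h 37 °C; Ca dye 2 h 37 °C; pin-tool compound addition (agonist mode); kinetic fluorescence 3 min, 1 s reads; 15 concentrations, triplicate.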

[7] = Human pregnane X receptor (PXR) small molecule agonists, qHTS cell viability counter screen (AID 1346977); conditions: PXR-Luc HepG2 viability, CellTiter-Fluor, 24 h; series mostly up to 92.4 µM; further: nearly all actives have a fitted effect of over 50% in size
How it was run: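 Fluorescence read-out (CellTiter-Fluor) of viability in PXR-Luc HepG2 cells, multiplexed with the luciferase agonist read. Compounds in DMSO added after 5hr plating; 24hr total exposure at 37C, 5% CO2.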

[8] = Caspase-3/7 induction in HepG2 cells by small molecules, qHTS assay (AID 1346978); conditions: HepG2 caspase-3/7 activation, Caspase-Glo luminescence, 17 h; series mostly up to 92.4 µM; further: nearly all actives have a fitted effect of over 15% in size
How it was run: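 Wild-type HepG2 cells, 2,000/well, settled 5 hr at 37 C and 5% CO2, then compound-treated for 17 hr; caspase-3/7 activity read by luminescent Caspase-Glo 3/7 after 30 min at room temperature.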

[9] = qHTS assay to identify small molecule antagonists of the progesterone receptor (PR) signaling pathway - cell viability counter screen (AID 1346798); conditions: PR-UAS-bla HEK293T viability, CellTiter-Glo luminescence, 16 h; series mostly up to 92.4 µM; further: nearly all actives have a fitted effect of over 50% in size
How it was run: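 Luminescence readout (CellTiter-Glo, 30 min, RT) of viability in PR-UAS-bla HEK293T cells exposed to compound and R5020 agonist for 16 hr at 37C, 5% CO2; run in the same wells as the beta-lactamase reporter read.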

Row | SMILES | Potency [1] | outcome [2] | outcome [3] | outcome [4] | outcome [5] | Potency [6] | Potency [7] | outcome [8] | Potency [9]
1 | CO/N=C(\C(=O)N[C@@H]1C(=O)N2C(C(=O)O)=C(CSc3nc(=O)c(O)nn3C)CS[C@H]12)c1csc(N)n1 | inactive | inactive | inactive | inactive | inactive | inactive | inactive | inactive | 
2 | CCOC(=O)OC(C)OC1=C(C(=O)Nc2ccccn2)N(C)S(=O)(=O)c2ccccc21 (centres undefined) |  | inactive | inactive | inactive | inactive | inactive | inactive | inactive | inactive
3 | CCCCCCCCCCCCCCC(=O)O | inactive |  |  | inactive | inactive | inactive | inactive | inactive | inactive
4 | O=C(O)Cc1csc(-c2ccc(Cl)cc2)n1 | inactive | inactive |  |  | inactive | inactive | inactive |  | inactive
5 | C[C@H]1C[C@H]2[C@@H]3CCC4=CC(=O)C=C[C@]4(C)[C@H]3C(=O)C[C@]2(C)[C@@]1(O)C(=O)CO |  | inactive | inactive | inactive | inactive | inactive | inactive | inactive | inactive
6 | CCCCc1ccc2c(n1)[C@@H](c1ccc(OC)cc1C[C@H](C)C(=O)O)[C@H](C(=O)O)[C@H]2c1ccc2c(c1)OCO2 | inactive | inactive |  | inactive |  |  | inactive |  | 
7 | NC(=O)NC1N=C([O][Al])NC1=O (centres undefined) | inactive | inactive |  | inactive | inactive | inactive | inactive | inactive | 
8 | O=CN(CCO)CCO | inactive | inactive |  | inactive | inactive | inactive | inactive | inactive | inactive
9 | CCOc1c(N2CCOCC2)cnn(C)c1=O |  | inactive | inactive | inactive | inactive | inactive | inactive | inactive | inactive
10 | C=C(C)C(=O)OCC(O)CO (centres undefined) |  | inactive | inactive | inactive | inactive | inactive | inactive |  | inactive
11 | Nc1ccccn1 |  | inactive | inactive | inactive | inactive | inactive | inactive | inactive | inactive
12 | CCOc1ccccc1OCC | inactive | inactive |  | inactive |  |  | inactive | inactive | inactive
13 | CCCn1cc[n+](C)c1C |  | inactive |  | inactive |  |  | inactive | inactive | inactive
14 | Clc1cc(Cl)c(Cl)nc1Cl |  | inactive | inactive | inactive | inactive | inactive | inactive | inactive | inactive
15 | C=C(C)C(=O)OCC1CCCO1 (centres undefined) |  | inactive | inactive | inactive | inactive | inactive | inactive | inactive | inactive
16 | Clc1cc(Cl)cc(Cl)c1 |  | inactive | inactive | inactive | inactive | inactive | inactive | inactive | inactive
17 | CC1CCC(CO)CC1 (centres undefined) |  | inactive | inactive | inactive | inactive | inactive | inactive |  | inactive
18 | Cc1ccc(-c2ccccc2C#N)cc1 |  | inactive | inactive | inactive | inactive | inactive | inactive | inactive | inactive
19 | c1ccc(Cc2ccccc2)cc1 |  | inactive | inactive | inactive | inactive | inactive | inactive | inactive | inactive
20 | CCCCOC(=O)CCC(C)=O |  | inactive | inactive | inactive | inactive | inactive |  | inactive | inactive
21 | O=C(c1ccccc1)C1(O)CCCCC1 |  | inactive | inactive | inactive | inactive | inactive | inactive | inactive | inactive
22 | CCN(C=O)CC | 49.8 µM (active) | inactive | inactive | inactive | inactive | inactive | inactive | inactive | 
23 | COC(=O)C1=C(C)NC(C)=C(C(=O)OC(C)C)C1c1cccc2nonc12 (centres undefined) |  | inactive | inactive | inactive |  |  |  | inactive | 
